Z-score data for 30 sequences are collected here from PubChem BioAssay AID1508600 (Functional Genomics Laboratory (NCATS/FGL), 2020).

Among all 53,000 sequences or so, about 3,700 (7%) were called active. This is one part of a sample in which actives are shown more often than they occur. A number with no mark means an inactive call.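 How the source made its calls: active means gene knockdowns whose robust z-score for IL-1 alpha signal is at least 2 or at most -2, so actives lie on both sides; inactive means the rest.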

A short description of this experiment: Components of the Cytosolic LPS Sensing Pathway: Gene Identification via Genome-wide siRNA Screen.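 Further: robust z of the log signal after scaling to non-targeting control siRNA wells of the plate.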 To be noted: RAW264.7 macrophages, IL-1a HTRF, actives lie on both sides, screened at 100 nM (by protocol), cells primed 5 h with Pam3CSK4 first. In a few lines:
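Cells (RAW264.7, 1×10^4 per well) were transfected with siRNA at 100 nM and cultured 48h at 37 degrees C. Pam3CSK4 was added for 5 hours; LipidA transfection followed for 24 hour. IL-1a was then measured by HTRF.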
(In general: TR-FRET usually uses a lanthanide donor and a delayed reading to cut background.)
Consider GGGUUUAUAAAACUGAAGUTT against Cav2, for which the z-score is 0.672.
Next, CCAAUGUUACGAGAAACUUTT against Smug1: 1.02; AAACUAGGGUCGAUUUCACTT against Hmgn3: 0.704; GGCAAACAAAUGGUUUGUUTT against Zfp324: -0.544.
Turning to GCAGUACCGAGCAGCAGAATT against Acad10, the z-score was -2.41 (active).
The value for GCUUUAGGUAUGGUCCUAATT against A430072C10Rik was 1.23; that for GGAAACAACUUUCUAUAACTT against Vmn1r195 was -0.487; that for GGGAUAUUCAAAAUACUAGTT against Hells was 0.653.
The value for GCUACAAGUGUUGCCUGAATT against Slit1 was 1.21.
With GGUGAUUCAACUCACUUGUTT against Olfr1353, the z-score was -1.33.
The value for GGAAUGUACCAGAAAUACUTT against 4921504E06Rik was 3.01 (active).
The value for GGAUCAAGGAGCAAGUGGUTT against B4galnt1 was -1.7; that for GCUUCUUACAGUUUGCCCATT against Vmn1r65 was -0.859; that for GCAUCAGAGGGAUUUCACUTT against Slc35d3 was -2.68 (active).
Next, CCUCUCCAACAACCAACUATT against Lrrc47: -0.27; GCAUGCAUGCUAUUGUUUUTT against 4931431C16Rik: 0.336.
Turning to CCUGGCAGAGCAUUAUCUATT against Tmem201, the z-score is 0.558.
Turning to GGAAAACUUGAGGCGGAUCTT against Enkd1, the z-score is 2.63 (active).
In the case of GGAAGUGGACCAUUUCUUUTT against Olfr1359, the z-score was 0.719.
Next, GGAAAACCUAAUAAGGUUCTT against Iqce: 2.72 (active); GCCUCGAUGCAAGAUGAUGTT against C2cd2l: -0.82.
With GCCAUGUUAAAUUCUCUACTT against Poln, the z-score was 0.575.
Regarding GGAUUUGGAGCAGGUGGAUTT against Avpr1b, the z-score was -0.97.
Next, GGUUCAGUAUAUCAUCUCUTT against Zfp335: 2.69 (active).
Next, GGUAAUUAAUUCAAAGCAGTT against St8sia4: -0.851.
For CCAGAUGUUACGAAUGAAATT against Tmem209, the z-score is -1.65.
As for GGACACCACCAAUCUUGACTT against Arsg, the z-score was -1.57.
The value for GCUAAGCACAAUGUGUACATT against Dus4l was -0.633; that for “GGAAAUCCUGGGACAGAACTT against Htatip2” was -2.42 (active).
Next, GCCGGUUGGAACAAAAGGCTT against E130018O15Rik: 0.993.
